From PubChem BioAssay AID624330 (Southern Research Specialized Biocontainment Screening …, 2012) come the findings set out here.

Each structure is given as a SMILES string. Values joined by “and” are separate entries in the source; they are usually repeats but may differ in a detail not shown here. Equal entries are not always repeated. The whole screen tested about 340,000 compounds, of which about 2,100 (0.62%) were called active. Not all results are given here. Potency and affinity values are given separately. Unmarked numbers belong to inactive results.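 The calls were made as follows: active = first-screen hits whose inhibition reached a set limit at any dose in the follow-up dose series; inconclusive = inhibition above the set first-screen limit but never retested; inactive = the rest.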

As a reminder, the inhibition is the drop in the measured response relative to a control, in per cent.

For the assay, the target named is Rac GTPase-activating protein 1 (Homo sapiens) (UniProt Q9H0H5). In words: blockers of MgcRacGAP-driven Rac1 GTP hydrolysis – biochemical, ADP Hunter fluorescence, primary and confirmatory, confirmation (AID 624330).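 Also: fluorescence reports GDP produced by GAP-driven GTP hydrolysis.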 To be noted: MgcRacGAP-stimulated Rac1 GTP hydrolysis, at 30 µM, active compounds read high, GST-tagged Rac1 F28L mutant substrate.
Chain of Rac GTPase-activating protein 1 (Homo sapiens) (Q9H0H5 whole entry, looked up): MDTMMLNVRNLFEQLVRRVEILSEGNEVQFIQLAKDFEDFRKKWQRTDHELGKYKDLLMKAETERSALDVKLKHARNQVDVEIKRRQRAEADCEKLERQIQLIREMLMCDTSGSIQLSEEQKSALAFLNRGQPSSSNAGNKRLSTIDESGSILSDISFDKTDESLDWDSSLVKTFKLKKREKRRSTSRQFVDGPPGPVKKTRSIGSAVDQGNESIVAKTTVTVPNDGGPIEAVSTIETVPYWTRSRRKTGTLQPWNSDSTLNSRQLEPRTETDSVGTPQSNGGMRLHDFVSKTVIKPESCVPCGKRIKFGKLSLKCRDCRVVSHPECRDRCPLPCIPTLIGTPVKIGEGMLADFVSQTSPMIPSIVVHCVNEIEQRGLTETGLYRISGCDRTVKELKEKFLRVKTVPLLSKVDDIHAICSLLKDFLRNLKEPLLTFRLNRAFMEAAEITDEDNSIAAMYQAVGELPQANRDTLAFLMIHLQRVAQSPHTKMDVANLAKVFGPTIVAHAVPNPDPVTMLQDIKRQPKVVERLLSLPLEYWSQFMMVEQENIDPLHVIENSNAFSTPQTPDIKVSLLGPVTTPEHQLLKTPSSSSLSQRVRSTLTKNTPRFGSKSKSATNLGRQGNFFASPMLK
With `Cc1nn(-c2cc(C(F)(F)F)ccc2Cl)c2nc(C(Cl)(Cl)Cl)[nH]c(=O)c12`, the inhibition is 9.52%.
Regarding `COc1ccc(C2C3=C(CC(C)(C)CC3=O)Oc3ncn(Cc4ccccc4)c(=N)c32)cc1` (configuration not stated), the inhibition was 2.61%.
As for `COc1cc(/C=C/C(=O)O)ccc1OCc1ccc([N+](=O)[O-])cc1`, the inhibition was 7.48%.
In the case of `COC(=O)C(=Cc1ccc(OCc2ccc([N+](=O)[O-])cc2)c(OC)c1)C(=O)OC`, the inhibition is 13.9%.
Take `C/C(N)=C(/C#N)C(=O)CSc1nnc(SCc2ccc(Cl)cc2)s1`: the inhibition was 2.43% and 2.31%.
With `COc1cc(C(=O)NNC(=O)CNC(=O)C2CCCCC2)ccc1OC(C)C`, the inhibition was 0.59%.
With `Cc1ccc(S(=O)(=O)N2[C@@H](c3ccc(F)cc3)C(C(=O)O)=C[C@H]2CC2CCCC2)cc1` the figure was 11%.
Take `Cc1ccc(NC(=O)CN2C(=O)c3ccccc3C2=O)cc1`: the inhibition is 10.7%.
With `CN(C)c1ccc(NC(=O)CN2C(=O)CC(c3ccccc3)=Nc3ccccc32)cc1`, the inhibition was 30.9%.
For `O=C(CN1C(=O)c2ccccc2C1=O)Nc1ccccc1`, the inhibition is 1.35%.
For the molecule `CCOc1ccc(NC(=O)CCN2C(=O)c3cccc([N+](=O)[O-])c3C2=O)cc1`, the inhibition is 3.27%.
Turning to `CN1CC(=O)N(CC(=O)NCc2ccc(F)cc2)c2ccccc2C1=O`, the inhibition was 1.75%.
As to `CN1CC(=O)N(CC(=O)Nc2ccc(F)cc2)c2ccccc2C1=O`, the inhibition is -12.2%.
Regarding `CN(C)c1ccc(NC(=O)CN2CCc3ccccc3C2)cc1`, the inhibition is 14.3%.
Take `COc1ccc(NC(=O)CCN2C(=O)c3cccc([N+](=O)[O-])c3C2=O)cc1`: the inhibition was 6.66%.
With `COC(=O)Nc1nnc(-c2ccc(OC)cc2)s1`, the inhibition was 16%.
Take `COc1ccc(C(=O)NNC(=O)COc2ccc(Cl)cc2C)cc1S(=O)(=O)N1CCOCC1`: the inhibition is 6.89%.
With `O=C(NCCN1CCOCC1)C(Sc1ccccc1)c1ccccc1` (configuration not stated) the figure was 15.2%; with `NCCSc1c(-c2ccc(Cl)cc2)[nH]c2ccccc12`, 8.34%.
Turning to `O=C(COC(=O)c1c(F)cccc1Cl)NC(=O)Nc1ccc2c(c1)OCCO2`, the inhibition was 0.21%.
With `CC(=O)NC12CC3CC(C1)CC(C(=O)N1CCN(S(=O)(=O)c4ccccc4[N+](=O)[O-])CC1)(C3)C2` the figure was 9.33%; with `COCCNC(=O)c1cc(-c2ccccc2)nn1Cc1cc(C)no1`, 2.94%; with `Cc1c(-c2ccccc2)c(=O)oc2cc(O)ccc12`, 7.91%.
`O=c1oc2cc(O)ccc2c2ccccc12`: the inhibition was 17.2%.
With `COc1ccc(F)cc1S(=O)(=O)NCC1CCCO1` (configuration not stated), the inhibition was 1.18%.
Take `O=C(CSc1nc(-c2ccco2)cc(C(F)(F)F)n1)Nc1ccc2c(c1)OCO2`: the inhibition is 4.87%.
The figure for `Cc1ccc(CNc2nc(C)nc3sc4c(c23)CCC4)cc1` is 5.5%; for `Cc1nc(Nc2cccc(O)c2)c2c3c(sc2n1)CCC3` it is 10.2%; for `O=C(c1cccc(S(=O)(=O)N2CCCCCC2)c1)N1CCN(c2ccccc2F)CC1` it is 2.31%.
As to `COc1ccccc1OCC(=O)N1CCCC(Nc2ccc(F)c(F)c2)C1` (configuration not stated), the inhibition was 7.15%.
As to `COc1ccc(NC2CCCN(C(=O)CSc3ccccn3)C2)cc1OC` (configuration not stated), the inhibition is 30.4%.
Turning to `O=C1CCCN1CCC(=O)N1CCCC(Nc2ccc(F)c(F)c2)C1` (configuration not stated), the inhibition is 7.57%.
The figure for `O=C1CCCN1CCC(=O)N1CCCC(Nc2ccc(F)cc2)C1` (configuration not stated) is 7.82%.
On to `O=C(CCCn1cncn1)N1CCCC(Nc2ccc(F)cc2)C1` (configuration not stated), for which the inhibition was 5.12%.
Take `CC(C)c1ccc(NC2CCCN(C(=O)CCCn3cncn3)C2)cc1` (configuration not stated): the inhibition is 6.88%.
Consider `COc1ccccc1OCC(=O)N1CCCC(Nc2ccc(C)c(C)c2)C1` (configuration not stated), for which the inhibition is 14.2%.
Regarding `O=C(CSc1ccccc1)N1CCCC(Nc2ccccc2)C1` (configuration not stated), the inhibition is 8.49%.
Take `C[C@@H]1CN([C@@H](C)CO)C(=O)c2cc(Br)cnc2O[C@@H]1CN(C)C(=O)Nc1ccc(F)cc1`: the inhibition is 9.67%.
For the molecule `C[C@H](NC(N)=O)C(=O)OCC(=O)Nc1ccc(OC(F)F)cc1`, the inhibition is 5.01%.
With `COc1ccc(C2C(C(=O)NCc3ccco3)CCC(=O)N2c2ccc(OC)cc2)cc1` (configuration not stated), the inhibition was -1.81%.
With `O=C(CN1CCCC1)Nc1cccc(Cl)c1` the figure was 6.77%; with `CN(CCOc1ccc(Cl)cc1)C(=O)c1cccc(S(=O)(=O)N2CCN(c3ccc(F)cc3)CC2)c1`, 2.42%.
As for `COc1cccc(/C=N/n2c(-c3n[nH]c4c3CCC4)n[nH]c2=S)c1OC`, the inhibition is 10.4%.
With `COc1ccc(/C=N/n2c(SC)nnc2-c2ccccc2)cc1C`, the inhibition was 12.1%.
The figure for `COc1ccc(/C=N/n2c(C)nnc2C)c(OC)c1OC` is 8.6%; for `COc1ccc(/C=N/n2c(SC)nnc2-c2ccccc2)c(OC)c1OC` it is 10.5%.
Take `COc1cccc(/C=N/n2c(C3CCCCC3)n[nH]c2=S)c1O`: the inhibition is 17.5%.
For the molecule `COc1ccc(/C=N/n2c(-c3ccc(C)cc3)n[nH]c2=S)cc1OC`, the inhibition is 8.75%.
As for `COc1ccc(/C=C/C(=O)OC2CCCCC2CN(C)C)cc1` (configuration not stated), the inhibition is 1.25%.
`CCN1CNC(=S)N(c2cccc(C)c2C)C1`: the inhibition was 7.09%.
Consider `O=C(O)C1(S(=O)(=O)c2ccc(Cl)cc2)CCC1`, for which the inhibition was 6.58%.
For `Cc1cccc(N2N=C(C(=O)Nc3nc(C)cs3)CCC2=O)c1`, the inhibition is 10.5%.
As to `O=C(Nc1cccnc1)c1ccccc1F`, the inhibition is 6.52%.
As to `O=C1Nc2ccccc2C1=NN1CCCCCC1`, the inhibition is -3.27%.
On to `O=C1Nc2ccccc2/C1=N\N1CCOCC1`, for which the inhibition is 3.01%.
The figure for `CCN(Cc1ccccc1)S(=O)(=O)c1ccc(S(=O)(=O)N2CCN(CCC#N)CC2)cc1` is -2.32%; for `Cc1ccc(NC(=O)CN(C)C(=O)CCSc2ccc(F)cc2)cc1` it is 5.93%; for `COc1cccc(CN(C)C(=O)c2ccc(C)c(S(=O)(=O)N3CCCCC3)c2)c1` it is 3.14%.
As for `COCCN(C(=O)CNC(=O)c1cccs1)C(C(=O)NC1CCCC1)c1cccs1` (configuration not stated), the inhibition was 8.07%.
With `COc1ccc(NC(=S)NCCSc2ccc(Cl)cc2)c(OC)c1`, the inhibition was -1.73%.
For `CC(=O)Nc1ccc2c3c(cccc13)CC2`, the inhibition is 3.29%.
With `c1ccc(Nc2ccc3c4c(cccc24)CC3)cc1` the figure was 16.2%; with `O=[N+]([O-])c1ccccc1N=Nc1ccc(O)cc1`, 9.07%; with `COCc1[nH][nH]c(=O)c1C=Nc1ccccc1`, 9.38%.
With `O=C(OCc1ccccc1Cl)c1cccnc1Cl` the figure was -1.97%.
With `CCCCn1c(N)c(N(CCOC)C(=O)C(C)N2C(=O)c3ccccc3C2=O)c(=O)[nH]c1=O` (configuration not stated), the inhibition was 0.26%.
For `CC(OC(=O)c1ccc(Cl)c([N+](=O)[O-])c1)C(=O)N1CCN(Cc2ccccc2)CC1` (configuration not stated), the inhibition was 3.69%.
With `CCOc1ccccc1C(=O)NCC(=O)N(C)Cc1ccccc1C` the figure was 6.49%; with `COc1ccccc1N(C)S(=O)(=O)c1ccc(C(=O)Nc2cccc(Br)c2)cc1`, 4.53%.
In the case of `COc1cccc(-n2c(=O)c3ccccc3n3c(=S)[nH]nc23)c1`, the inhibition is 13.7%.
Consider `CCc1ccc(-n2c(=O)c3ccccc3n3c(=S)[nH]nc23)cc1`, for which the inhibition was 12.2%.
Turning to `CCOC(=O)c1oc2ccccc2c1NC(=O)C(C)(C)C`, the inhibition is 4.02%.
In the case of `O=C(c1ccccc1)c1ccc(N2CCOCC2)c(F)c1`, the inhibition was 9.91%.
As for `Cc1cccc(C(=O)N2CCC(N3CCC(C(=O)N4CCOCC4)CC3)CC2)c1`, the inhibition was 7.61%.
For `CCC1Sc2ccccc2N(CC(=O)NC2CC2)C1=O` (configuration not stated), the inhibition was -0.26%.
For `O=C(O)c1cccc(N2C(=O)C=CC2=O)c1`, the inhibition is 9.07%.
On to `Cc1cc(C)cc(N2C(=O)C=CC2=O)c1`, for which the inhibition was 1.25%.
With `COc1cccc(C(=O)NCC(c2ccco2)N2CCc3ccccc3C2)c1` (configuration not stated), the inhibition is 7.73%.
With `Cc1cccc(N2C(S)=C(C#N)C(=O)NC2c2ccco2)c1` (configuration not stated) the figure was 48.2%.
Consider `Cc1ccccc1N1C(S)=C(C#N)C(=O)NC1c1cccs1` (configuration not stated), for which the inhibition was 39%.
On to `N#CC1=C(S)N(c2ccccc2)C(c2cccs2)NC1=O` (configuration not stated), for which the inhibition is 53%.
The figure for `N#CC1=C(S)N(c2ccc(F)cc2)C(c2cccs2)NC1=O` (configuration not stated) is 38.9%.
`COC(=O)c1nnc(-c2ccccc2)nc1OC`: the inhibition was 4.64%.
In the case of `CCN(CC(=O)Nc1ccccc1C(F)(F)F)C(=O)c1cc(-c2cccs2)nn1-c1ccccc1`, the inhibition is 1.06%.
Regarding `CCC(=O)OCc1cc(=O)oc2ccc3ccccc3c12`, the inhibition is 9.78%.
With `O=C(c1cncc(Br)c1)N1CCN(S(=O)(=O)c2ccc3ccccc3c2)CC1`, the inhibition was 2.91%.
With `Nc1nccnc1C(=O)OCC(=O)NC1CCCc2ccccc21` (configuration not stated) the figure was 2.06%.
With `CCN1CCN(c2sc(S(=O)(=O)CC)nc2S(=O)(=O)c2ccc(Cl)cc2)CC1`, the inhibition is 13.7%.
`Cc1ccc(C2=N/C(=C\c3cccs3)C(=O)N2Nc2ccccc2)cc1`: the inhibition was 4.5%.
Take `Cc1nccn1CCOc1ccc(Cl)cc1`: the inhibition is 19.6%.
Consider `COc1ccc(OCC(O)Cn2ccnc2C)cc1` (configuration not stated), for which the inhibition is -5.32%.
Turning to `C/C(=N\Nc1nc2ccccc2[nH]1)c1ccc2c(c1)OCCO2`, the inhibition is 14.6%.
As to `C/C(=N\Nc1nc2ccccc2[nH]1)c1ccc([N+](=O)[O-])cc1`, the inhibition is 9.3%.
Regarding `O=C(Nc1nc2ccccc2[nH]1)c1cccs1`, the inhibition was 5.07%.
Turning to `C/C(=N\Nc1nc2ccccc2[nH]1)c1ccc2c(c1)OCO2`, the inhibition was 29.4%.
Consider `C/C(=N\Nc1nc2ccccc2s1)c1cccs1`, for which the inhibition is 15.9%.
As for `C/C(=N\Nc1nc2ccccc2[nH]1)c1ccccn1`, the inhibition is 16.1%.
